Results: PubChem BioAssay (NCATS)
Inconclusive results are not listed. Values without a mark were called inactive. Activity calls are given as the source filed them. Calls follow the shape of the dose curve; as a rule, active = well fitted curve in the direction sought with a large enough effect; inconclusive = small, poorly fitted or top-dose-only effect, or another doubt; inactive = no such curve, though single readings can be large; an effect the other way counts as inactive or inconclusive.

assay: qHTS of pediatric cancer cell lines to identify multiple opportunities for drug repurposing: Primary screen for LAN-5 cells (AID 1347100); details: LAN-5 neuroblastoma viability, CellTiter-Glo luminescence, 48 h; series mostly up to 46 µM; activity change, negative = cytotoxic: at the top concentration;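 as to activity change, negative = cytotoxic: plate controls were DMSO neutral control for no effect and bortezomib positive control for full effect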
Procedure, shortened: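 Cells (500-1,000/well) in growth media were settled 5 h at 37 degrees C, then given compounds for 48 h. Viability was read as CellTiter-Glo luminescence. Primary runs used MIPE at 11 points (0.78 nM-46 µM) and NPC at 8 points (0.59 nM-46 µM); follow-ups used 11 points.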
Potency is read from the fitted curve at half-maximal effect.

| SMILES | activity change, negative = cytotoxic [%] | Potency |
| --- | --- | --- |
| C[N+]1(CC2COC(c3ccccc3)(C3CCCCC3)O2)CCCCC1 (configuration not stated) | -21.4 | – |
| C=C[C@H]1CN2CC[C@H]1C[C@H]2[C@H](O)c1ccnc2ccc(OC)cc12 | -5.71 | – |
| CN(C)C(=O)Nc1ccc(Cl)c(Cl)c1 | 16.9 | – |
| C[C@@H](O)[C@H]1C(=O)N2C(C(=O)O)=C(S[C@@H]3CN[C@H](CNS(N)(=O)=O)C3)[C@H](C)[C@H]12 | -2.74 | – |
| CCOCCn1c(N2CCCN(C)CC2)nc2ccccc21 | -11.7 | – |
| N#C/C(=C1\SCC(c2ccccc2Cl)S1)n1ccnc1 (configuration not stated) | -9.53 | – |
| Cc1ccc(O)c([C@H](CCN(C(C)C)C(C)C)c2ccccc2)c1 | -3.64 | – |
| CCCCC(CC)COC(=O)c1ccc(N(C)C)cc1 (configuration not stated) | 6.74 | – |
| N#CCC(=O)NN | 8.68 | – |
| Cc1cc(NS(=O)(=O)c2ccc(N)cc2)nc(C)n1 | 15.5 | – |
| COc1cc(N)c(Cl)cc1C(=O)NC1CCN(Cc2ccccc2)CC1 | -24.6 | – |
| CCCCN=C(N)N=C(N)N | 20.1 | – |
| Oc1c(Cl)cc(Cl)c(Cl)c1Cc1c(O)c(Cl)cc(Cl)c1Cl | – | 4.22 µM (active) |
| CCN(CC)CCOc1ccccc1C(=O)CCc1ccccc1 | -3.2 | – |
| CC(C)n1c(/C=C/[C@@H](O)C[C@@H](O)CC(=O)O)c(-c2ccc(F)cc2)c2ccccc21 | 5.71 | – |
| Cc1c[nH]c2ccccc12 | 3.52 | – |
| CCCCCCCCOc1ccc(C(=O)c2ccccc2)c(O)c1 | 2.66 | – |
| OC(C#CCN1CCCC1)(c1ccccc1)c1ccccc1 | 0.965 | – |
| Nc1ccc(S(=O)(=O)NCc2ccccc2)cc1 | 9.67 | – |
| CC(C)Nc1cccnc1N1CCN(C(=O)c2cc3cc(NS(C)(=O)=O)ccc3[nH]2)CC1 | -22.6 | – |
| NS(=O)(=O)c1cc2c(cc1Cl)NC(CC1CCCC1)NS2(=O)=O (configuration not stated) | -2.67 | – |
| C=C1c2cccc(O)c2C(O)=C2C(=O)[C@]3(O)C(O)=C(C(N)=O)C(=O)[C@@H](N(C)C)[C@@H]3[C@@H](O)[C@H]12 | -29.2 | – |
| O=C(NC1CCN(CCc2c[nH]c3ccccc23)CC1)c1ccccc1 | -17.6 | – |
| Clc1cccc(C(c2ccc3nc[nH]c3c2)n2ccnc2)c1 (configuration not stated) | 2.64 | – |
| Cc1c(-c2ccccc2)oc2c(C(=O)OCCN3CCCCC3)cccc2c1=O | -16.1 | – |
| O=C(O)C(Cc1cc(I)c(O)c(I)c1)c1ccccc1 (configuration not stated) | -0.144 | – |
| CC(C)(C)NCC(O)COc1cccc2c1C[C@H](O)[C@H](O)C2 (some centres not stated) | 21 | – |
| NCc1ccccc1Sc1ccccc1CO | 8.48 | – |
| C[N+]1(C)CCC(=C(c2ccccc2)c2ccccc2)CC1 | 6.42 | – |
| CCO[C@@H]1O[C@H](C(COCc2ccccc2)OCc2ccccc2)[C@H](OCc2ccccc2)[C@H]1O (some centres not stated) | -20.2 | – |

assay: qHTS of pediatric cancer cell lines to identify multiple opportunities for drug repurposing: Primary screen for BT-12 cells (AID 1347101); details: BT-12 viability, CellTiter-Glo luminescence, 48 h; series mostly up to 57.3 µM; activity change, negative = cytotoxic: at the top concentration; also: nearly all actives have a fitted effect of over 25% in size;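 as to activity change, negative = cytotoxic: plate controls were DMSO for no effect and bortezomib positive control for full effect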
Procedure, shortened: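 Cells (500-1,000/well) rested 5 h, then received compounds for 48 h; metabolically active cells were measured by CellTiter-Glo luminescence. Final concentrations spanned up to 46 µM (MIPE, 11-point) or 0.59 nM-46 µM (NPC, 8-point) in primary screens, 11-point in follow-ups.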

| SMILES | activity change, negative = cytotoxic [%] | Potency |
| --- | --- | --- |
| C=C[C@H]1CN2CC[C@H]1C[C@H]2[C@H](O)c1ccnc2ccc(OC)cc12 | -11.8 | – |
| CN(C)C(=O)Nc1ccc(Cl)c(Cl)c1 | -25.8 | – |
| C[C@@H](O)[C@H]1C(=O)N2C(C(=O)O)=C(S[C@@H]3CN[C@H](CNS(N)(=O)=O)C3)[C@H](C)[C@H]12 | 2.11 | – |
| CCOCCn1c(N2CCCN(C)CC2)nc2ccccc21 | -3.65 | – |
| N#C/C(=C1\SCC(c2ccccc2Cl)S1)n1ccnc1 (configuration not stated) | -16.1 | – |
| Cc1ccc(O)c([C@H](CCN(C(C)C)C(C)C)c2ccccc2)c1 | -14.1 | – |
| CCCCC(CC)COC(=O)c1ccc(N(C)C)cc1 (configuration not stated) | 1.05 | – |
| N#CCC(=O)NN | 17.2 | – |
| Cc1cc(NS(=O)(=O)c2ccc(N)cc2)nc(C)n1 | 3.94 | – |
| COc1cc(N)c(Cl)cc1C(=O)NC1CCN(Cc2ccccc2)CC1 | -5.67 | – |
| CCCCN=C(N)N=C(N)N | 0.672 | – |
| CC(C)Cc1ccc(CC(=O)O)cc1 | 9.69 | – |
| Oc1c(Cl)cc(Cl)c(Cl)c1Cc1c(O)c(Cl)cc(Cl)c1Cl | – | 13.8 µM (active) |
| CCN(CC)CCOc1ccccc1C(=O)CCc1ccccc1 | -20.8 | – |
| CC(=O)Nc1ccc(S(=O)(=O)Nc2ccc([N+](=O)[O-])cc2)cc1 | 0.381 | – |
| Cc1c[nH]c2ccccc12 | 9.71 | – |

| SMILES | activity change, negative = cytotoxic [%] | Potency |
| --- | --- | --- |
| CCCCCCCCOc1ccc(C(=O)c2ccccc2)c(O)c1 | 4.05 | – |
| Nc1nc(-c2ccccc2)c(Br)c(=O)[nH]1 | -3.89 | – |
| OC(C#CCN1CCCC1)(c1ccccc1)c1ccccc1 | -11.8 | – |
| Nc1ccc(S(=O)(=O)NCc2ccccc2)cc1 | 2.59 | – |
| CC(C)Nc1cccnc1N1CCN(C(=O)c2cc3cc(NS(C)(=O)=O)ccc3[nH]2)CC1 | -15.2 | – |
| NS(=O)(=O)c1cc2c(cc1Cl)NC(CC1CCCC1)NS2(=O)=O (configuration not stated) | 0.228 | – |
| Cc1cc(CC(=O)O)c(C)n1-c1ccc(Cl)cc1 | -1.77 | – |
| CO[C@]12C[C@@H](COC(=O)c3cncc(Br)c3)CN(C)[C@@H]1Cc1cn(C)c3cccc2c13 | 0.764 | – |
| O=C(NC1CCN(CCc2c[nH]c3ccccc23)CC1)c1ccccc1 | -14.4 | – |
| Clc1cccc(C(c2ccc3nc[nH]c3c2)n2ccnc2)c1 (configuration not stated) | -6.57 | – |
| Cc1c(-c2ccccc2)oc2c(C(=O)OCCN3CCCCC3)cccc2c1=O | 8.38 | – |
| O=C(O)C(Cc1cc(I)c(O)c(I)c1)c1ccccc1 (configuration not stated) | 0.517 | – |
| CC(C)(C)NCC(O)COc1cccc2c1C[C@H](O)[C@H](O)C2 (some centres not stated) | 15.5 | – |
| Cc1nc(-c2ccc(Cl)cc2)oc1COC(C)(C)C(=O)O | 4.52 | – |
| NCc1ccccc1Sc1ccccc1CO | -6.02 | – |
| C[N+]1(C)CCC(=C(c2ccccc2)c2ccccc2)CC1 | -8.99 | – |
